Measured values from PubChem BioAssay (NCATS).
Values joined by “and” are separate entries in the source; they are usually repeats but may differ in a detail not shown here. Equal values may be shown once. Inconclusive results are not listed. A call without a number means that no potency is given here. A number with no mark means an inactive call. Active and inactive are the calls of the source. Calls follow the shape of the dose curve; as a rule, active = well fitted inhibition curve with a large enough effect; inconclusive = small, poorly fitted or top-dose-only effect; inactive = flat fitted curve, though single readings scatter.

Legend:
P94_40 = assay: qHTS profiling for inhibitors of Plasmodium falciparum proliferation (AID 504749); also: potency is read from the fitted curve at half-maximal effect; conditions: P. falciparum in erythrocytes, SYBR Green DNA, 72 h; series mostly up to 28.7 µM
How it was run: (§1)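 P. falciparum-infected erythrocytes (0.3% parasitemia, 2.5% hematocrit) incubated with compound 72 h at 37 C, 5% CO2. Parasite DNA detected by SYBR Green after lysis, overnight at room temperature; normalised to 0.29 uM artemisinin and DMSO.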

PAD = assay: as above; conditions: P. falciparum in erythrocytes, SYBR Green DNA, 72 h; series mostly up to 28.7 µM
How it was run: as §1

PC15 = assay: as above; conditions: P. falciparum in erythrocytes, SYBR Green DNA, 72 h; series mostly up to 28.7 µM
How it was run: as §1

PC26 = assay: as above; conditions: P. falciparum in erythrocytes, SYBR Green DNA, 72 h; series mostly up to 28.7 µM
How it was run: as §1

PC49 = assay: as above; conditions: P. falciparum in erythrocytes, SYBR Green DNA, 72 h; series mostly up to 28.7 µM
How it was run: as §1

SC27B = assay: as above; conditions: P. falciparum in erythrocytes, SYBR Green DNA, 72 h; series mostly up to 28.7 µM
How it was run: as §1

TAB109 = assay: as above; conditions: P. falciparum in erythrocytes, SYBR Green DNA, 72 h; series mostly up to 28.7 µM
How it was run: as §1

TAB113 = assay: as above; conditions: P. falciparum in erythrocytes, SYBR Green DNA, 72 h; series mostly up to 28.7 µM
How it was run: as §1

TAB165 = assay: as above; conditions: P. falciparum in erythrocytes, SYBR Green DNA, 72 h; series mostly up to 28.7 µM
How it was run: as §1

W2 = assay: as above; conditions: P. falciparum in erythrocytes, SYBR Green DNA, 72 h; series mostly up to 28.7 µM
How it was run: as §1

CRL-7250 = normal cell line; assay: Cytotoxic Profiling of Annotated Libraries Using Quantitative High-Throughput Screening (AID 1296008); conditions: Five cell lines viability, CellTiter-Glo ATP luminescence, 48-72 h; max response: active compounds read low
How it was run: (§2)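 Cells exposed to compounds for 48 or 72 hr at 37 degrees Celsius. Viability read as ATP-coupled luminescence with CellTiter-Glo after 10 min at room temperature.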

HEK293 = assay: as above; conditions: Five cell lines viability, CellTiter-Glo ATP luminescence, 48-72 h; max response: active compounds read low
How it was run: as §2

HaCat [1] = assay: as above; conditions: Five cell lines viability, CellTiter-Glo ATP luminescence, 48-72 h; max response: active compounds read low
How it was run: as §2

KB-3-1 = assay: as above; conditions: Five cell lines viability, CellTiter-Glo ATP luminescence, 48-72 h; max response: active compounds read low
How it was run: as §2

NIH3T3 = assay: as above; conditions: Five cell lines viability, CellTiter-Glo ATP luminescence, 48-72 h; max response: active compounds read low
How it was run: as §2

HACAT [2] = assay: qHTS assay to identify novel small-molecules to repurpose for Merkel cell carcinoma treatment (AID 1296009); conditions: MCC and control cell lines, CellTiter-Glo viability, 72 h; at 44.8 µM (top of the series) unless noted
How it was run: (§3)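 Cells were treated for 72 hr at 37 degree celsius with compounds in 8- or 11-point dose response. Viability was read by CellTiter-Glo luminescence, normalized to no-cell (cytotoxicity) and DMSO controls.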

HEK293T = assay: as above; conditions: MCC and control cell lines, CellTiter-Glo viability, 72 h; at 44.8 µM (top of the series) unless noted
How it was run: as §3

MCC-13 = assay: as above; conditions: MCC and control cell lines, CellTiter-Glo viability, 72 h; series mostly up to 46 µM
How it was run: as §3

MCC-26 = assay: as above; conditions: MCC and control cell lines, CellTiter-Glo viability, 72 h; series mostly up to 46 µM
How it was run: as §3

MKL-1 = assay: as above; conditions: MCC and control cell lines, CellTiter-Glo viability, 72 h; series mostly up to 46 µM
How it was run: as §3
Also: nearly all actives have a fitted effect of over 60% in size.

How did the Potency (P94_40) turn out when `Cc1c(C(C)C)c(=O)n(-c2ccccc2)n1C` was run?
Its Potency is “inactive”.

What about the Potency (PAD) of the same compound?
Its Potency is “inactive”.

And the Potency (PC15)?
Its Potency is “inactive”.

What about the Potency (PC26) of the same compound?
Its Potency is “inactive”.

And the Potency (PC49)?
Its Potency is “inactive”.

What about the Potency (SC27B) of the same compound?
The Potency was “inactive”.

What about the Potency (TAB109) of the same compound?
The Potency was “inactive”.

And the Potency (TAB113)?
Its Potency is “inactive”.

And the Potency (TAB165)?
The Potency was “inactive”.

And the Potency (W2)?
Its Potency is “inactive”.

And the max response (CRL-7250)?
Its max response is 0.671%.

And the outcome (HEK293)?
Its outcome is “inactive”.

And the outcome (HaCat [1])?
Its outcome is “inactive”.

And the max response (KB-3-1)?
Its max response is -0.49%.

What about the max response (NIH3T3) of the same compound?
Its max response is 0.732%.

And the outcome (HACAT [2])?
The outcome was “inactive”.

What about the outcome (HEK293T) of the same compound?
The outcome was “inactive”.

And the Potency (MCC-13)?
The Potency was “inactive”.

What about the Potency (MCC-26) of the same compound?
The Potency was “inactive”.

What about the Potency (MKL-1) of the same compound?
Its Potency is “inactive”.

`Cc1ccc(Nc2c(F)cccc2Cl)c(CC(=O)O)c1` was tested. Which outcome (CRL-7250) did it give?
Its outcome is “inactive”.

And the max response (HEK293)?
Its max response is 2.42%.

And the outcome (HaCat [1])?
Its outcome is “inactive”.

And the max response (KB-3-1)?
Its max response is -12.9% and 2.03%.

And the max response (NIH3T3)?
Its max response is 2.46%.

And the outcome (HACAT [2])?
The outcome was “inactive”.

And the Potency (MCC-13)?
The Potency was “inactive”.

What about the Potency (MCC-26) of the same compound?
The Potency was “inactive”.

What about the Potency (MKL-1) of the same compound?
The Potency was “inactive”.

Which results are given for `CN=C(NC#N)Nc1ccc(C2=NNC(=O)CC2C)cc1` (configuration not stated)?
Potency (PC26): inactive; Potency (W2): inactive; max response (CRL-7250): -12.9%; outcome (HEK293): inactive; outcome (HaCat [1]): inactive; max response (KB-3-1): 6.06%; max response (NIH3T3): -5.93%; outcome (HACAT [2]): inactive; outcome (HEK293T): inactive; Potency (MCC-13): inactive; Potency (MCC-26): inactive; Potency (MKL-1): inactive

Which Potency (PAD) does the source give for `CN1CCN(C(c2ccccc2)c2ccccc2)CC1` here?
Its Potency is “inactive”.

What about the Potency (PC15) of the same compound?
The Potency was “inactive”.

What about the Potency (PC49) of the same compound?
The Potency was “inactive”.

What about the Potency (SC27B) of the same compound?
Its Potency is “inactive”.

And the Potency (TAB109)?
Its Potency is “inactive”.

And the Potency (TAB113)?
Its Potency is “inactive”.

And the Potency (TAB165)?
Its Potency is “inactive”.

And the Potency (W2)?
Its Potency is 2560 nM (active).

And the max response (CRL-7250)?
The max response was 1.17% and 3.11%.

And the max response (HEK293)?
The max response was -9.52%.

And the max response (HaCat [1])?
Its max response is -15.7%.

What about the outcome (HaCat [1]) of the same compound?
The outcome was “inactive”.

What about the max response (KB-3-1) of the same compound?
Its max response is -11.4% and 1.83%.

What about the max response (NIH3T3) of the same compound?
Its max response is 3.7%.

And the outcome (NIH3T3)?
The outcome was “inactive”.

What about the outcome (HACAT [2]) of the same compound?
Its outcome is “inactive”.

What about the Potency (MCC-13) of the same compound?
The Potency was “inactive”.

And the Potency (MCC-26)?
Its Potency is “inactive”.

And the Potency (MKL-1)?
The Potency was “inactive”.

With `CCOC(=O)OC(C)OC1=C(C(=O)Nc2ccccn2)N(C)S(=O)(=O)c2ccccc21` (configuration not stated) as the compound, how does the Potency (P94_40) read?
Its Potency is “inactive”.

And the Potency (PAD)?
Its Potency is “inactive”.

What about the Potency (PC15) of the same compound?
The Potency was “inactive”.

And the Potency (PC26)?
Its Potency is “inactive”.

And the Potency (PC49)?
Its Potency is “inactive”.

And the Potency (SC27B)?
Its Potency is “inactive”.

What about the Potency (TAB109) of the same compound?
Its Potency is “inactive”.

What about the Potency (TAB113) of the same compound?
The Potency was “inactive”.

And the Potency (TAB165)?
The Potency was “inactive”.

And the outcome (CRL-7250)?
The outcome was “inactive”.

And the outcome (HEK293)?
Its outcome is “inactive”.

And the outcome (HaCat [1])?
The outcome was “inactive”.

And the max response (KB-3-1)?
Its max response is 2.11%.

What about the max response (NIH3T3) of the same compound?
The max response was 3.47%.

And the outcome (HACAT [2])?
The outcome was “inactive”.

What about the outcome (HEK293T) of the same compound?
The outcome was “inactive”.

What about the Potency (MCC-13) of the same compound?
Its Potency is “inactive”.

What about the Potency (MKL-1) of the same compound?
Its Potency is “inactive”.

`CCCCC(=O)O[C@]1(C(=O)CO)CC[C@H]2[C@@H]3CCC4=CC(=O)CC[C@]4(C)[C@H]3[C@@H](O)C[C@@]21C` was tested. Which outcome (CRL-7250) did it give?
The outcome was “inactive”.

What about the max response (HEK293) of the same compound?
The max response was 3.34%.

What about the outcome (HaCat [1]) of the same compound?
Its outcome is “inactive”.

And the max response (KB-3-1)?
The max response was -2.52%.

What about the max response (NIH3T3) of the same compound?
The max response was 1.69%.

What about the outcome (HACAT [2]) of the same compound?
Its outcome is “inactive”.

And the Potency (MCC-13)?
Its Potency is “inactive”.

And the Potency (MCC-26)?
Its Potency is “inactive”.

What about the Potency (MKL-1) of the same compound?
The Potency was “inactive”.

What does the source list for `COC(=O)CCc1ccc(OCC(O)CNC(C)C)cc1` (configuration not stated)?
max response (CRL-7250): -4.17% and 4.01%; max response (HEK293): 1.57% and 1.48%; max response (HaCat [1]): -0.177%; outcome (HaCat [1]): inactive; max response (KB-3-1): 4.51% and -9.53%; max response (NIH3T3): 1.54% and 3.52%; outcome (HACAT [2]): inactive; Potency (MCC-13): inactive; Potency (MCC-26): inactive; Potency (MKL-1): inactive
